For 15 compounds, inhibition results are on record in ChEMBL document CHEMBL1961873, “Compounds: GSK PKIS; Assays: Nanosyn kinase panel” (2012).
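Also: reported values are means of DYRK2 inhibition from screening the GSK PKIS collection at 1 µM.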

The assay has as its target T1, Dual specificity tyrosine-phosphorylation-regulated kinase 2 (Homo sapiens) (UniProt Q92630).
T1 sequence (whole entry): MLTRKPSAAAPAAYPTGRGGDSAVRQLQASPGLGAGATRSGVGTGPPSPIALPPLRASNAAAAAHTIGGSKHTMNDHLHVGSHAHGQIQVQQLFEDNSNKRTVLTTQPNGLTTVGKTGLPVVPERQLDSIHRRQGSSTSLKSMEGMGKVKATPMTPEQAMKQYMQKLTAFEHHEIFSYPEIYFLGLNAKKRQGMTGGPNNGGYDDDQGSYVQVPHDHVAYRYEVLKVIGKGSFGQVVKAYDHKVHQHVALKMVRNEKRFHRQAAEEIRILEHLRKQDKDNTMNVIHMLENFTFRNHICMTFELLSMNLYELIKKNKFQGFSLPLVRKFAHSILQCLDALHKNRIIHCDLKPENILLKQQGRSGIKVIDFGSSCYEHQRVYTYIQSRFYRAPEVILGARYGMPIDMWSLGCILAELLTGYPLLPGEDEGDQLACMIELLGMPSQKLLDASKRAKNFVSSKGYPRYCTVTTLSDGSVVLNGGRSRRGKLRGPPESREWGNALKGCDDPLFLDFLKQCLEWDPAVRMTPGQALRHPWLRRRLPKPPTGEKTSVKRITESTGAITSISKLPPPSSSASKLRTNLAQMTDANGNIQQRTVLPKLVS
The following applies: at 1 µM.
Take `COc1cc2ncn(-c3cc(OCc4ccccc4C(F)(F)F)c(C(N)=O)s3)c2cc1OC`: the inhibition stood at 3.25%.

For `CCn1c(-c2nonc2N)nc2c(N3CCCC3)nccc21`, the inhibition is -1.63%.

For `COc1ccc(-c2coc3ncnc(N)c23)cc1`, the inhibition was 4.61%.

Turning to `Nc1nc(-c2ccc3c(c2)C(=Cc2cc(Br)c(O)c(Br)c2)C(=O)N3)cs1`, the inhibition was -0.96%.

As to `CS(=O)(=O)CCN(CC#N)Cc1ccc(-c2ccc3ncnc(Nc4ccc(OCc5cccc(F)c5)c(Cl)c4)c3c2)o1`, the inhibition came to 0.76%.

As to `COc1ccc(-c2nn3ncccc3c2-c2ccnc(Nc3ccc(Cl)c(C(F)(F)F)c3)n2)cc1`, the inhibition came to 1.84%.

On to `Cc1ccc(NC(=O)c2ccnc(N3CCCC3)c2)cc1-c1ccc(C(=O)NCC2CC2)cc1`, for which the inhibition worked out at 3.11%.

Regarding `CC(C)=Cc1cccc2c1/C(=N/Nc1ccc(S(N)(=O)=O)cc1)C(=O)N2`, the inhibition turned out to be 2.29%.

On to `COc1cc2ncn(-c3cc(O[C@@H](C)c4ccccc4Cl)c(C(N)=O)s3)c2cc1OC`, for which the inhibition was determined as 3.36%.

Take `CCCN1CCC(Oc2cc(Nc3nc(Nc4cccc(F)c4C(N)=O)c4cc[nH]c4n3)c(OC)cc2Cl)CC1`: the inhibition amounted to 0.67%.

As for `Cc1nnc(-c2ccc(C)c(-c3ccc(C(=O)Nc4cccc(C#N)c4)cc3)c2)o1`, the inhibition worked out at 1.2%.

Consider `NS(=O)(=O)c1ccc(N/N=C2\C(=O)Nc3ccc(C(=O)NCCc4c[nH]cn4)cc32)cc1`, for which the inhibition was found to be 33.4%.

Take `CC1=C(C(=O)Nc2ccc3[nH]ncc3c2)C(c2ccc3ccccc3c2)CC(=O)N1` (stereo not given): the inhibition stood at 1.61%.

For the compound `NCc1ccc(-c2nc(-c3ccc(Cl)c(O)c3)c(-c3ccncc3)[nH]2)cc1`, the inhibition turned out to be 0.81%.

In the case of `COc1cc(C=NNc2ncnc3c2cnn3-c2ccccc2)ccc1O`, the inhibition stood at 23.7%.

For orientation: inhibition means the change of the read-out against control, counted positive when it falls.
